The text below walks through data of PubChem BioAssay (Tox21).

Results filed as inconclusive are left out. Where a call stands in place of a potency, no number is given. Calls of active or inactive are those of the source. Calls come from the whole dose curve.

The nature of this assay: qHTS assay for small molecules that induce genotoxicity in human embryonic kidney cells expressing luciferase-tagged ATAD5 - cell viability (AID 651634). Note: nearly all actives have a fitted effect of over 25% in size. The conditions noted are these: HEK293T ATAD5-luc cells viability, CellTiter-Fluor, 15.5 h; series mostly up to 83.3 µM. The text has this:
National Center for Advancing Translational Sciences [NCATS]
NIH Chemical Genomics Center [NCGC]
U.S. Environmental Protection Agency [EPA]
National Institutes of Environmental Health Sciences [NIEHS]
National Toxicology Program [NTP]
U.S. Food and Drug Administration [FDA]
Enhanced Level of Genome Instability Gene 1 (ELG1; human ATAD5) protein levels increase in response to various types of DNA damage. Using a luciferase reporter-gene tagged with ElG1, a cell-based assay [developed by Kyungjae Myung, NHGRI, NIH] was used to measure the induction of ATAD5 in human embryonic kidney cells (HEK293T). So, increase in luciferase activity can be used to identify the compounds that cause genetic stress. In addition to genotoxicity, these cells were also used to test for cytotoxicity by measuring the protease activity within live cells.
Tox21 Assay Protocol Summary:
For cytotoxicity screening, 2,000 cells in 5 uL/well were dispensed into white, solid-bottom 1536-well plates using a Multidrop Combi (Thermo Scientific) dispenser. Following transfer of 23 nL compound or DMSO vehicle by a pin tool, the plates were incubated 15.5 hr at 37C and 5% CO2. 1 ul CellTiter-Fluor reagent (Promega, Madison, WI) was then added to each plate and following 30 min incubation at 37C, fluorescence intensity was quantified on a ViewLux CCD-based plate reader.
In general terms: qHTS replaces the single test concentration by a dilution series.
For the molecule `Cc1cccc(O)c1`, the Potency result was “inactive”.
Same read-out and setting: the value for `CCCCCCCCCCCCS` was “inactive”; that for `CC(=O)Nc1ccccc1` was “inactive”; that for `CCCCCCCCCCCCOCCO` was “inactive”.
On to `O=C(O)c1ccc2c(c1)C(=O)OC2=O`, for which the Potency result is “inactive”.
The same measure, in the same setting: the value for `CCCCOC(=O)COc1ccc(Cl)cc1Cl` was “inactive”; that for `CCCCCC(N)=O` was “inactive”.
As to `c1c[nH]cn1`, the Potency entry was “inactive”.
On the same count and under the same terms, the value for `O=C(O)CC(C(=O)O)C(CC(=O)O)C(=O)O` (stereo not given) was “inactive”; that for `O=C(O)[C@H](O)[C@@H](O)[C@H](O)[C@H](O)CO` was “inactive”; that for `CC[C@H](C)C(=O)O[C@H]1C[C@@H](C)C=C2C=C[C@H](C)[C@H](CC[C@@H]3C[C@@H](O)CC(=O)O3)[C@H]21` was “inactive”.
The same measure, in the same setting: the value for `C=CCNC(N)=S` was “inactive”; that for `CC(C)(N)CO` was “inactive”.
On the same count and under the same terms, the value for `O=C(O)c1ccc(C(=O)O)cc1` was “inactive”.
As to `O=C=NCCCCCCN=C=O`, the Potency result was “inactive”.
With `CCCC(C)=O`, the Potency entry is “inactive”.
The same measure, in the same setting: the value for `O=C(O)c1cc(C(=O)O)cc(S(=O)(=O)O)c1` was “inactive”.
Same read-out and setting: the value for `C/C=C1/CC2C=CC1C2` (stereo not given) was “inactive”.
As for `CCN(CC)CCCC(C)Nc1ccnc2cc(Cl)ccc12` (stereo not given), the activity, negative = cytotoxicity was -6.84% [at 8.08 µM] (inactive).
As for `CC(=O)OCC(=O)[C@@]12N=C(C)O[C@@H]1C[C@H]1[C@@H]3CCC4=CC(=O)C=C[C@]4(C)[C@H]3[C@@H](O)C[C@@]12C`, the Potency result is “inactive”.
The same measure, in the same setting: the value for `OC[C@H]1O[C@@](CO)(O[C@H]2O[C@H](CO)[C@@H](O)[C@H](O)[C@H]2O)[C@@H](O)[C@@H]1O` was “inactive”; that for `CC1=CC(=O)NS(=O)(=O)O1` was “inactive”; that for `C[Si](O[Si](C)(C)C)O[Si](C)(C)C` was “inactive”.
The same measure, in the same setting: the value for `CN(C)CCOCCN(C)C` was “inactive”; that for `C[C@H]1C[C@@H]2[C@H]([C@@H](O)C[C@@]3(C)[C@H]2CC[C@]3(O)C(=O)CO)[C@@]2(C)C=CC(=O)C=C12` was “inactive”; that for `CC(c1cc2ccccc2s1)N(O)C(N)=O` (stereo not given) was “inactive”.
Same read-out and setting: the value for `CCCCC(CC)COC(=O)C(C#N)=C(c1ccccc1)c1ccccc1` (stereo not given) was “inactive”.
As to `CC1CCC2CC1C2(C)C` (stereo not given), the Potency result was “inactive”.
Same read-out and setting: the value for `O=c1[nH]c(=O)n([C@H]2C[C@H](O)[C@@H](CO)O2)cc1Br` was “inactive”.
`CCCCCCCC(=O)OC`: the Potency entry was “inactive”.
Same read-out and setting: the value for `O=C(Oc1ccccc1)c1ccccc1` was “inactive”; that for `CC(C)(C)[C@@H](O)[C@@H](Cc1ccc(Cl)cc1)n1cncn1` was “inactive”; that for `O=C(O)CCCCCCCCCCC(=O)O` was “inactive”.
The same measure, in the same setting: the value for `CC(=O)Nc1cccc(O)c1` was “inactive”.
`Cc1occc(=O)c1O`: the Potency entry was “inactive”.
On the same count and under the same terms, the value for `CC1=CCC2CC1C2(C)C` (stereo not given) was “inactive”; that for `COc1ccc(Cl)cc1C(=O)NCCc1ccc(S(=O)(=O)NC(=O)NC2CCCCC2)cc1` was “inactive”; that for `CCCCCCCCCCCCc1ccccc1` was “inactive”.
On the same count and under the same terms, the value for `O=c1[nH]c(=O)n([C@H]2CCCO2)cc1F` was “inactive”; that for `O=S1(=O)CC=CC1` was “inactive”.
